Conditions in all cases: mRNA level, 48 h; actives raise or lower the signal
Read-out in assay [1]: Cyclin Dependent Kinase Inhibitor 1A (CDKN1A), CDKN1A (gene 1026)
Nature of the assay: LTEA_HepaRG_CDKN1A: Life Technologies and Expression Analysis (LTEA) Assay for Cyclin Dependent Kinase Inhibitor 1A (CDKN1A) using HepaRG (AID 2283450). In outline: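 HepaRG, 48 h dosing, 8-pt half-log series from 100 uM top, 0.5% DMSO vehicle, duplicates. Readout: TaqMan qRT-PCR of CDKN1A transcript, housekeeping-normalized (ACTB, GAPDH, POLR2A). Up/down curve fit relative to DMSO.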

Read-out in assay [2]: Cyclin D1 (CCND1), CCND1 (gene 595)
Nature of the assay: LTEA_HepaRG_CCND1: Life Technologies and Expression Analysis (LTEA) Assay for Cyclin D1 (CCND1) using HepaRG (AID 2283451). The procedure, abridged: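 qRT-PCR (Fluidigm 96.96 array) read-out of transcript level, housekeeping-normalized (ACTB/GAPDH/POLR2A). HepaRG cells, 48 h chemical exposure, 8-point half-log series from 100 uM, 0.5% DMSO vehicle; gain or loss relative to DMSO baseline.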

Read-out in assay [3]: catalase (CAT), CAT (gene 847)
Nature of the assay: LTEA_HepaRG_CAT: Life Technologies and Expression Analysis (LTEA) Assay for catalase (CAT) using HepaRG (AID 2283452). In outline:
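Expression of CAT was quantified by TaqMan qRT-PCR with ACTB/GAPDH/POLR2A normalization after 48 h chemical exposure of HepaRG. Eight-point half-log series, top 100 uM, in 0.5% DMSO; gain or loss fitted against vehicle.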

Read-out in assay [4]: flavin-containing dimethylaniline monooxygenases 3 (FMO3), FMO3 (gene 2328)
Nature of the assay: LTEA_HepaRG_FMO3: Life Technologies and Expression Analysis (LTEA) Assay for flavin-containing dimethylaniline monooxygenases 3 (FMO3) using HepaRG (AID 2283453).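 On AC50: differentiated human HepaRG liver cells in serum-free induction medium.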 The procedure, abridged:
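FMO3 transcript quantified by TaqMan qRT-PCR against three housekeeping genes after 48 h chemical exposure of HepaRG cells. Eight-point half-log series, top 100 uM, 0.5% DMSO vehicle; phenobarbital 1mM induction control; up- or down-regulation fitted.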

Read-out in assay [5]: Cytochrome P450 (CYP1A1), CYP1A1 (gene 1543)
Nature of the assay: LTEA_HepaRG_CYP1A1: Life Technologies and Expression Analysis (LTEA) Assay for Cytochrome P450 (CYP1A1) using HepaRG (AID 2283454). In outline: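 qRT-PCR read-out: CYP1A1 transcript normalized to three housekeeping genes, fitted bidirectionally against 0.5% DMSO vehicle baseline. Human HepaRG cells, 48 h chemical exposure, 8-point half-log series topping at 100 uM.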

Read-out in assay [6]: CFLAR gene, CFLAR (gene 8837)
Nature of the assay: LTEA_HepaRG_CFLAR: Life Technologies and Expression Analysis (LTEA) Assay for CFLAR gene using HepaRG (AID 2283455). In outline: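 Transcript level by qRT-PCR (normalized to ACTB, GAPDH and POLR2A) after 48 h chemical exposure of HepaRG cells, top concentration 100 uM with half-log steps, 0.5% DMSO vehicle, duplicates; fitted bidirectionally against DMSO baseline.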

Read-out in assay [7]: Forkhead box O1 (FOXO1), FOXO1 (gene 2308)
Nature of the assay: LTEA_HepaRG_FOXO1: Life Technologies and Expression Analysis (LTEA) Assay for Forkhead box O1 (FOXO1) using HepaRG (AID 2283456). In outline: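 FOXO1 transcript quantified by qRT-PCR after 48 h chemical exposure (top 100 uM, half-log steps, 0.5% DMSO) of HepaRG cells, housekeeping-normalized (ACTB/GAPDH/POLR2A). Changes fitted in both directions relative to vehicle.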

Read-out in assay [8]: growth arrest and DNA damage 45 (GADD45A), GADD45A (gene 1647)
In words: LTEA_HepaRG_GADD45A: Life Technologies and Expression Analysis (LTEA) Assay for growth arrest and DNA damage 45 (GADD45A) using HepaRG (AID 2283458). In outline:
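Transcript induction or loss, quantified by TaqMan qRT-PCR against three housekeeping genes, is the read-out. HepaRG cells received chemicals for 48 h across eight half-log concentrations from 100 uM in 0.5% DMSO; gain and loss fitted relative to DMSO.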

Read-out in assay [9]: ABC Transporter (ABCB1), ABCB1 (gene 5243)
Nature of the assay: LTEA_HepaRG_ABCB1: Life Technologies and Expression Analysis (LTEA) Assay for ABC Transporter (ABCB1) using HepaRG (AID 2283460). In outline:
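ABCB1 transcript level measured by TaqMan qRT-PCR against three housekeeping genes after 48 h chemical exposure of differentiated HepaRG cells. Top concentration 100 uM, half-log steps, eight points, 0.5% DMSO vehicle; bidirectional fit relative to DMSO.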

Read-out in assay [10]: ABC Transporter (ABCB11), ABCB11 (gene 8647)
In words: LTEA_HepaRG_ABCB11: Life Technologies and Expression Analysis (LTEA) Assay for ABC Transporter (ABCB11) using HepaRG (AID 2283463). In outline:
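ABCB11 transcript levels quantified by TaqMan qRT-PCR against three housekeeping genes after 48 h chemical exposure of HepaRG cultures. Concentrations up to 100 uM in half-log steps, 0.5% DMSO vehicle; both induction and suppression scored.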

Read-out in assay [11]: ABC Transporter (ABCC2), ABCC2 (gene 1244)
In words: LTEA_HepaRG_ABCC2: Life Technologies and Expression Analysis (LTEA) Assay for ABC Transporter (ABCC2) using HepaRG (AID 2283464). In outline: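 qRT-PCR (TaqMan, Fluidigm array) read-out of ABCC2 mRNA, normalized to three housekeeping genes. Differentiated HepaRG cells were treated 48 h in serum-free induction medium with 8-point half-log series from 100 uM in 0.5% DMSO; curves fitted bidirectionally relative to DMSO.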

Read-out in assay [12]: Broad substrate specificity ATP-binding cassette transporter ABCG2 (Homo sapiens) (UniProt Q9UNQ0)
In words: LTEA_HepaRG_ABCG2: Life Technologies and Expression Analysis (LTEA) Assay for ABC Transporter (ABCG2) using HepaRG (AID 2283465). The procedure, abridged: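 ABCG2 transcript was quantified by TaqMan qRT-PCR against three housekeeping genes in HepaRG cells. Cells were treated in duplicate for 48 h across an 8-point half-log series up to 100 uM, with 0.5% DMSO vehicle. Gain or loss versus DMSO was fit.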

Read-out in assay [13]: ATP-citrate lyase (ACLY), ACLY (gene 47)
Nature of the assay: LTEA_HepaRG_ACLY: Life Technologies and Expression Analysis (LTEA) Assay for ATP-citrate lyase (ACLY) using HepaRG (AID 2283466). In outline:
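ACLY mRNA quantified by qRT-PCR on Fluidigm arrays against three housekeeping genes, after 48 h chemical treatment of HepaRG cells (top concentration 100 uM, half-log steps, 0.5% DMSO vehicle). Up- or down-regulation fitted relative to DMSO.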

Read-out in assay [14]: Peroxisomal acyl-coenzyme A oxidase 1 (ACOX1) gene, ACOX1 (gene 51)
In words: LTEA_HepaRG_ACOX1: Life Technologies and Expression Analysis (LTEA) Assay for Peroxisomal acyl-coenzyme A oxidase 1 (ACOX1) gene using HepaRG (AID 2283467). In outline: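 ACOX1 transcript levels were quantified by TaqMan qRT-PCR against three housekeeping genes after 48 h chemical exposure of differentiated human HepaRG cells. Exposure used eight half-log steps topping at 100 uM, 0.5% DMSO vehicle, in duplicate. Bidirectional curve fits were made relative to DMSO.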

Read-out in assay [15]: Alkaline Phosphatase, Placental (ALPP) gene, ALPP (gene 250)
Nature of the assay: LTEA_HepaRG_ALPP: Life Technologies and Expression Analysis (LTEA) Assay for Alkaline Phosphatase, Placental (ALPP) gene using HepaRG (AID 2283468).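 On AC50: differentiated human HepaRG liver cells in serum-free induction medium.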 The procedure, abridged: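 qRT-PCR readout of ALPP mRNA (Fluidigm TaqMan), normalized to ACTB/GAPDH/POLR2A, after 48 h chemical exposure of HepaRG cells; 8-point half-log series, top 100 uM, 0.5% DMSO vehicle. Bidirectional curve fit versus DMSO baseline.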

Read-out in assay [16]: Bcl-2 (BAD) gene, BAD (gene 572)
Nature of the assay: LTEA_HepaRG_BAD: Life Technologies and Expression Analysis (LTEA) Assay for Bcl-2 (BAD) gene using HepaRG (AID 2283469). In outline:
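Read-out: qRT-PCR of BAD mRNA, normalized to three housekeeping genes. Human HepaRG cultures got 48 h chemical exposure in 0.5% DMSO, duplicate eight-point half-log series topping at 100 uM. Gain or loss of signal fitted versus DMSO vehicle.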

Read-out in assay [17]: ABC Transporter (ABCC3), ABCC3 (gene 8714)
Nature of the assay: LTEA_HepaRG_ABCC3: Life Technologies and Expression Analysis (LTEA) Assay for ABC Transporter (ABCC3) using HepaRG (AID 2283462). The procedure, abridged:
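qRT-PCR read-out of ABCC3 transcript, normalized to three housekeeping genes (ACTB, GAPDH, POLR2A), after 48 h chemical exposure of human HepaRG cells. Eight half-log concentrations, highest 100 uM, in 0.5% DMSO; gain or loss fitted relative to DMSO baseline.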

Read-out in assay [18]: growth arrest and DNA damage 45 (GADD45B), GADD45B (gene 4616)
Nature of the assay: LTEA_HepaRG_GADD45B: Life Technologies and Expression Analysis (LTEA) Assay for growth arrest and DNA damage 45 (GADD45B) using HepaRG (AID 2283461). The procedure, abridged: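 qRT-PCR read-out (Fluidigm TaqMan, housekeeping-normalized) of mRNA change in human HepaRG cells after 48 h chemical exposure; 8-point curve, top 100 uM, half-log steps, 0.5% DMSO vehicle; gain or loss fitted relative to DMSO baseline.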

Read-out in assay [19]: Forkhead box O3 (FOXO3), FOXO3 (gene 2309)
In words: LTEA_HepaRG_FOXO3: Life Technologies and Expression Analysis (LTEA) Assay for Forkhead box O3 (FOXO3) using HepaRG (AID 2283459). The procedure, abridged:
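FOXO3 transcript measured by qRT-PCR (normalized to ACTB, GAPDH, POLR2A) after 48 h exposure of HepaRG cells in serum-free induction medium. Duplicates, eight half-log concentrations up to 100 uM, 0.5% DMSO; gain or loss fitted against DMSO.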

Active and inactive are the calls of the source. How the source made its calls: active means hit-call score of the fitted dose curve at least 0.9, where 1 is the maximum; inactive means score below 0.9.

The text below walks through data of PubChem BioAssay (EPA / NIEHS).

Broad substrate specificity ATP-binding cassette transporter ABCG2 (Homo sapiens), sequence (Q9UNQ0 whole entry, looked up): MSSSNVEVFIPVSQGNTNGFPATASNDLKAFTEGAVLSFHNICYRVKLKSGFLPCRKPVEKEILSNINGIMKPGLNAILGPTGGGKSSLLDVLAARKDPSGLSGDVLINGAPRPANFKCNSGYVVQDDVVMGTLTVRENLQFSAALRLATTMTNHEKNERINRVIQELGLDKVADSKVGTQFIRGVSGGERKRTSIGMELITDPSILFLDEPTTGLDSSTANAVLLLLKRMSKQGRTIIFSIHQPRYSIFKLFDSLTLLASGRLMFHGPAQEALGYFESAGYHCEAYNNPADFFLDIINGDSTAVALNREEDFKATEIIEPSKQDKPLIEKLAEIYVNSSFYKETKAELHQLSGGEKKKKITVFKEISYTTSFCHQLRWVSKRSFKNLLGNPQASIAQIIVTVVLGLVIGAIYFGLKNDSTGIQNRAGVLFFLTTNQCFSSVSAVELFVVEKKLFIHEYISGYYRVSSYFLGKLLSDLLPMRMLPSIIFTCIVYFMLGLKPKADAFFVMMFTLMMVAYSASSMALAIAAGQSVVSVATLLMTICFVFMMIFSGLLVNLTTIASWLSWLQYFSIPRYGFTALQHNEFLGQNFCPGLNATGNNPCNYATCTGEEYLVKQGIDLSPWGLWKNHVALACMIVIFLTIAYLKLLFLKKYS

As for `CCCC(=O)OCCC(C)C`, the result in assay [1], in assay [2], in assay [3], in [4], in assay [6] and in assay [7] was inactive. Also, the call in [8], in [9], in assay [10], in [11], in [12] and in [13] was inactive. In addition, the outcome in assay [14], in assay [15] and in assay [16] was inactive. For the same compound, in assay [5], the AC50 is 68.2 µM (active).
On to `COCC(C)OCC(C)OCC(C)O` (centres undefined), for which the outcome in assay [1], in assay [2], in assay [3], in [4], in assay [5] and in assay [6] was inactive. Also, the compound was called inactive in [7], in assay [8], in assay [9], in [17], in [10] and in assay [11]. Moreover, the result in assay [12], in [13], in assay [14], in [15] and in assay [16] was inactive.
`CO[C@H]1/C=C/O[C@@]2(C)Oc3c(C)c(O)c4c(O)c(c(/C=N/N5CCN(C)CC5)c(O)c4c3C2=O)NC(=O)/C(C)=C\C=C\[C@H](C)[C@H](O)[C@@H](C)[C@@H](O)[C@@H](C)[C@H](OC(C)=O)[C@@H]1C`: the outcome in assay [1], in assay [2], in assay [3], in assay [4], in assay [6] and in [7] was inactive. For the same compound, the compound was called inactive in assay [8], in assay [17], in assay [10], in [12], in [13] and in [16]. For the same compound, the AC50 is 31.2 µM (active) in assay [5], 0.442 µM (active) in [9], 0.344 µM (active) in [11] and 31.2 µM (active) in assay [15].
Turning to `COc1cccc([C@H](O)C2CCN(CCc3ccc(F)cc3)CC2)c1OC`, the compound was called inactive in [1], in assay [2], in assay [3], in [4], in [6] and in assay [7]. For the same compound, the compound was classed as inactive in assay [8], in assay [9], in [18], in assay [17], in assay [11] and in assay [12]. Besides, the compound was classed as inactive in assay [16]. In addition, the AC50 in assay [5] is 54.5 µM (active); in [10] it was 26.6 µM (active); in assay [13], 80.7 µM (active); in assay [15], 9.92 µM (active).
On to `CC1(C)NC(=O)N(c2ccc([N+](=O)[O-])c(C(F)(F)F)c2)C1=O`, for which the concentration at half-maximal activity (AC50) in assay [1] was 80.8 µM (active); in assay [4], 76.6 µM (active); in assay [8], 50 µM (active); in assay [9] it was 50 µM (active); in assay [17] it was 75.3 µM (active); in assay [10] it was 77.1 µM (active). The AC50 in [12] was 29.3 µM (active); in assay [13], 76.5 µM (active); in assay [14], 63.7 µM (active); in assay [15] it was 50 µM (active). The result in assay [2], in assay [5], in assay [6], in assay [7], in assay [19] and in [11] was inactive. For the same compound, in assay [16], the call was inactive.
`Cc1cn([C@H]2C[C@H](N=[N+]=[N-])[C@@H](CO)O2)c(=O)[nH]c1=O`: the call in [1], in assay [2], in assay [3], in assay [4], in [5] and in assay [6] was inactive. Further, the outcome in assay [7], in assay [8], in [9], in [18], in assay [10] and in assay [11] was inactive. The result in [12], in assay [13], in [15] and in [16] was inactive.

What is called AC50 is the midpoint of the concentration-response curve, whichever way the signal moves.
